Pf Dd2 growth: qHTS Primary assay for Inhibitors of Plasmodium falciparum Dd2 growth in vitro. 4.3% of 120,000 active. Potency, µM (doses to about 28.9 µM), actives largely listed as inhibitors. P. falciparum Dd2 growth, SYBR Green, 72 h. AID 1347417, 2020; active means well fitted inhibition curve with a large enough effect; further: nearly all actives have a fitted effect of over 65% in size
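Infected erythrocytes (Dd2, 0.3% parasitemia, 2.5% hematocrit final) are added to compound in RPMI-1640/Albumax II medium, grown 72 h at 37C in low oxygen, then lysed with saponin/Triton-X containing SYBR Green and read by fluorescence.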
Large screens that a line does not name were inactive. This is one part of a sample in which hits are shown more often than they occur.

COCC[C@]1(O)CCN(C(=O)C2CCN(C3CCCC3)CC2)C[C@H]1C	none
COCc1nc(C2CCCN(C(=O)NCCC(C)C)C2)no1 (configuration not stated)	none
Cc1ccc(C(=O)NC2CCN(c3cc(-c4cccs4)[nH]n3)C2)cc1F (configuration not stated)	none
Cc1c(CC(=O)NCC2CC2)c2c(n1Cc1ccccc1F)CCCC2=O	none
CC(=O)N[C@@H]1CN(C(=O)c2[nH]c3c(C)ccc(C)c3c2C)C[C@H]1C(C)C	none
CC(=O)N(C1CC1)C1CCOC2(CCN(C(=O)CCCc3ccccc3)CC2)C1 (configuration not stated)	none
CCOC(=O)c1[nH]c(C)c(CCC(=O)N2CCN(c3ccc(Cl)cc3)CC2)c1C	Pf Dd2 growth 3.55µM
O=C(O)c1cccnc1OC1CCNCC1	none
O=C(c1nnc(CN2CCN(c3ccccn3)CC2)n1-c1ccccc1)N1CCC[C@@H]1c1cccc(F)c1	none
Cc1ccc(C(=O)N2CCc3sc(C(=O)NCc4ccc(F)cc4F)cc3C2)cc1	none
CC(NC(=O)C1CCN(C(=O)c2ncn3c2COC(c2ccccc2)C3)CC1)c1ccc(F)cc1 (configuration not stated)	none
O=C(NCC1(COc2ccc(C(F)(F)F)cn2)C[C@@H](O)[C@@H](O)C1)C1CC1 (some centres not stated)	none
Cc1ccc(-c2cn3c(n2)sc2cc(C(=O)NCCCN4CCCCC4)ccc23)cc1	Pf Dd2 growth 2.5µM
COCCNC(=O)c1ccc2c(c1)N(C)C(CC(=O)N(C)C(C)C)CO2 (configuration not stated)	none
COc1ccc(CNC(=O)C2CCc3sc(C(=O)N(C)C)cc3C2)cc1 (configuration not stated)	none
CC1=C(C(=O)OC2CCCCCC2)C(c2c(F)cccc2Cl)CC(=O)N1 (configuration not stated)	none
O=C(c1ccsc1)N1CCC2(CC1)CC(N(C(=O)c1ccccc1)C1CC1)CCO2 (configuration not stated)	none
COc1ccccc1NC(=O)Cn1c(C)ccc(NS(=O)(=O)c2ccccc2)c1=O	Pf Dd2 growth 1.41µM
COc1ccc(C2CC(=O)N(Cc3ccc(F)cc3)c3ccccc3S2)cc1OC (configuration not stated)	none
CC(=O)Nc1ccc(CN2CCn3c(nnc3-c3ccc(Cl)cc3)C2)cc1	none
CCN(CC)CC(=O)N1CCC(C(=O)Nc2ccc(-c3nc4ccccc4o3)cc2)CC1	Pf Dd2 growth 10µM
CCc1ccc(OCC2c3cc(OC)c(OC)cc3CCN2C(=O)c2ccc(S(=O)(=O)N3CCCC3)cc2)cc1 (configuration not stated)	Pf Dd2 growth 11.2µM
COCCOC1CCOC2(CCN(C(=O)c3ccccc3)CC2)C1 (configuration not stated)	none
O=C(CCC1CCCC1)N1CCc2c([nH]c3ccccc23)C1c1ccc(F)cc1 (configuration not stated)	Pf Dd2 growth 11µM
O=C(Cn1ccn2nc(-c3ccc(F)cc3)c(CO)c2c1=O)Nc1ccccc1	none
CC(=O)N1CC2(CCN(C(=O)CCC(=O)O)C2)Cc2ccccc21 (configuration not stated)	none
CC(C)c1nc(C2Cc3ccccc3N2C(=O)NCc2ccco2)no1 (configuration not stated)	none
COc1ccc(C(=O)N2CCCC3(COc4ccccc4C(=O)N3)C2)cc1 (configuration not stated)	none
COCCNC(=O)[C@@H]1C[C@H](Oc2ccccc2)CN1S(=O)(=O)Cc1ccccc1F	none
CCCCCC(=O)Nc1nc2c(s1)C[C@@H]1[C@](C)(CO)[C@H](O)CC[C@@]1(C)[C@@H]2CC(=O)NC1CCCCC1	none
COc1ccc(C(=O)c2cn(CC(=O)Nc3cc(OC)cc(OC)c3)c3ccc(OC)cc3c2=O)cc1	none
CCN(CC)C(=O)[C@@H]1CCC[C@@H](NC(=O)c2cc(C)n(C)n2)CN(C)C(=O)C1	none
CC1CCN(CC2CCCN(C(=O)COc3ccc(F)cc3)CC2)CC1 (configuration not stated)	none
COc1cc(OC)c(NC(=O)N2CCc3cc(OC)c(OC)cc3C2CC(=O)O)cc1Cl (configuration not stated)	none
CCCN1CCC2(CC1)Cc1ccccc1CN(C(=O)C(C)C)C2	none
CCOC(=O)C1=C(C)N=C2SC=C(CC(=O)NCC3CC3)N2C1c1cc(OC)ccc1OC (configuration not stated)	none
CNC(=O)C1CCC(Cn2c(=O)c3sccc3n(CC(=O)N3CCC(C)CC3)c2=O)CC1 (configuration not stated)	none
Cc1c(Cl)cccc1NC(=O)Cn1ccn2nc3c(c2c1=O)CCCCC3	none
COCC(=O)N1CCC(O)(c2csc(CN3CCc4ccccc4C3)n2)CC1	none
O=C(Cc1ccccc1F)N1CCCC(c2nc(C3CCOCC3)no2)C1 (configuration not stated)	none
CC(C)=CCO[C@H]1CCOC[C@H]1NC(=O)CCc1ccc(=O)[nH]n1	none
COc1ccc(Nc2cnc3ccc(-c4ccccc4)nn23)cc1	Pf Dd2 growth 5.6µM
COc1ccc(-c2noc(-c3cccn3CC(=O)Nc3cccc(C)c3)n2)cc1F	none
COc1ccc(-c2nnc(SCC(=O)NC3CCCCC3)nc2-c2ccc(OC)cc2)cc1	none
COCCNC(=O)C[C@@H]1C[C@H]2O[C@H](CNCc3ncccc3C)[C@@H](O)[C@H]2O1	none
CCOC(=O)c1ccc(NC(=O)CC2Nc3cccc4cccc(c34)NC2=O)cc1 (configuration not stated)	Pf Dd2 growth 10µM
COc1ccc(C2Cn3nnc(-c4noc(-c5ccc(N(C)C)cc5)n4)c3CO2)cc1 (configuration not stated)	none
CCc1ccc(OCC2c3cc(OC)c(OC)cc3CCN2C(=O)Cc2ccc(OC)c(OC)c2)cc1 (configuration not stated)	Pf Dd2 growth 8.9µM
Cc1cc(C)n2nc(CC(=O)NCc3cc(-c4ccco4)on3)nc2n1	none
O=C(NCc1ccoc1)c1ccc2nc(-c3ccc(F)cc3)cn2c1	none
O=C(NCC1CCCO1)c1ccc2oc(-c3ccc(C(F)(F)F)cc3)nc2c1 (configuration not stated)	none
Cc1nn2c(c1-c1ccccc1C(C)C)N(C(=O)C1CCOCC1)CCC2	none
CN(C)Cc1cn(C[C@H]2C[C@@H](NC(=O)c3nc4ccccc4s3)[C@H](O)[C@@H]2O)nn1	none
COc1ccc2c(c1)c(=O)c(C(=O)c1ccc(Cl)cc1)cn2CC(=O)Nc1ccc2c(c1)OCCO2	Pf Dd2 growth 11.2µM
CC(C)=CCn1c(-c2cc(C)oc2C)cn2cc(C(=O)N3CCCC3C)nc2c1=O (configuration not stated)	Pf Dd2 growth 8.91µM
COc1ccc(CN2CC3(COCC2=O)CN(c2ccc(C(F)(F)F)cn2)C3)cc1F	none
O=C(CCC1CCCN(C(=O)Cc2c[nH]c(=O)[nH]c2=O)C1)Nc1ccccc1F (configuration not stated)	none
COc1ccc(NC(=O)c2c(NCc3cccc(OC)c3)sc3c2CCCC3)cc1	Pf Dd2 growth 10µM
COc1ccc(CCC(=O)N2CCC3(CC2)CC(O)CCO3)cc1 (configuration not stated)	none
Cc1cc(-c2cc3c(nc2-c2ccccc2)nc(C(=O)NCCN(C)C)n3C)ccn1	none
Cn1nc(C2CCCN2)c2c(C(=O)N3CCOCC3)cc(C3CC3)nc21 (configuration not stated)	none
CCc1ccc(NC(=O)c2cnn(-c3c(C)cccc3C)c2C2CCN(C(=O)OC(C)(C)C)CC2)cc1	none
COc1ccccc1CCC(=O)Nc1ccc(-c2nnc3n2CCCC3)cc1	none
CCC1Oc2ccc(NC(=O)COc3ccccc3)cc2CN(Cc2cccc(OC)c2)C1=O (configuration not stated)	none
COC(=O)CNC(=O)C1CN(c2ccc(OC)cc2)C(=O)N1 (configuration not stated)	none
CCN(CC)Cc1nc(C2(O)CCN(CC3CC3)CC2)cs1	none
O=C(c1ccoc1)N1CCC2(CC1)CN(C1CCC1)CC2CO (configuration not stated)	none

Compound activity deposited in PubChem BioAssay by National Center for Advancing Translational Sciences (NCATS).
